The values that follow come from PubChem BioAssay AID485344 (National Center for Advancing Translational Sciences (NCATS), 2010).

Screen size: about 340,000 compounds; about 6,900 (2%) were called active. Many of the other results were omitted from the sample, so actives are more common in it than they were. Values without a mark were called inactive. Rule as the data show it: active = inhibition above about 30%; inactive = below that, where a call was filed.

Broadly, the inhibition is the drop in the measured response relative to a control, in per cent.

Sequence of D(2) dopamine receptor (Homo sapiens) (P14416 whole entry, looked up): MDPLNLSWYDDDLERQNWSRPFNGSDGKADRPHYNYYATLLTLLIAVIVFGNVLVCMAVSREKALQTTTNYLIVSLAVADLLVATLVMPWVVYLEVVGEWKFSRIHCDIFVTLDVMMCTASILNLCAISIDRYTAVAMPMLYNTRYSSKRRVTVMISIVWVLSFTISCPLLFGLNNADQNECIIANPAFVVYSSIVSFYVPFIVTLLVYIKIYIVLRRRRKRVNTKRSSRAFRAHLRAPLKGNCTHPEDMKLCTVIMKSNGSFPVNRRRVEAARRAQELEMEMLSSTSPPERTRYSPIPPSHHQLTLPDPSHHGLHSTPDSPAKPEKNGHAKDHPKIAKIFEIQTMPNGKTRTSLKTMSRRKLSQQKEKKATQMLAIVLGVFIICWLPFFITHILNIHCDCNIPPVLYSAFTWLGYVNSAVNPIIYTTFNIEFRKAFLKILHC

For this test, the target named is D(2) dopamine receptor (Homo sapiens) (UniProt P14416). The experiment in a line: HTS Assay for Allosteric Antagonists of the Human D2 Dopamine Receptor: Primary Screen for Antagonists. Also: 0% is about no effect. Conditions: HEK293 TREx D2 cells, calcium flux, dopamine EC80; at 10 µM; stronger effect = higher value. The gist of the method:
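Antagonism is scored as inhibition of an EC80 dopamine-evoked calcium signal in a force-coupled, tetracycline-inducible HEK293 T-REx D2 line, with compound present 180 s before agonist.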
In general terms: A change in cytosolic calcium serves as a functional read-out for many receptors and channels.
As to `Cc1ccc(OCCC(=O)Nc2ccc(S(=O)(=O)Nc3nccs3)cc2)cc1`, the inhibition was 23.7%.
Then `OCCNCc1cccc(OCc2ccccc2Cl)c1`, with 1.43%; and `CS(=O)(=O)c1ccc2nc(NC(=O)C3C4C=CC(C4)C3C(=O)O)sc2c1` (stereo unspecified), with -4.77%; and `Cn1c(SCC(=O)Nc2ccc(Br)cc2F)nnc1-c1ccco1`, with 31% (active).
The result for `CCC(C)C(N=C1NS(=O)(=O)c2ccccc21)C(=O)N1CCC(C)CC1` (stereo unspecified) reads 17%.
Turning to `CCN1CCN(C(c2cccnc2)c2cc(Cl)c3cccnc3c2O)CC1` (stereo unspecified), the inhibition was 2.31%.
Then `Cc1ccc(C(=O)OCC(=O)Nc2ccc(Cl)cn2)cc1S(=O)(=O)N1CCOCC1`, with -15.2%; and `O=C(c1cccc(Cl)c1)N1CCN(Cc2ccccc2)CC1`, with 7.63%; and `CCOC(=O)[C@H]1[C@H]2COc3ccc(C)cc3[C@@H]2N2C(=O)CN(Cc3ccc(F)cc3)C(=O)[C@@]12C`, with -3.67%.
Then `CCN(CC(=O)Nc1ccccc1C(F)(F)F)C(=O)CSCc1c(C)noc1C`, with 1.97%; and `CC(C)C(=O)Nc1cccc(NC(=S)NC(=O)C(c2ccccc2)c2ccccc2)c1`, with -3.17%; and `COc1cc(CC(=O)N/N=C/c2ccccc2)c([N+](=O)[O-])cc1OC`, with 77% (active).
The result for `CCOC(=O)COc1ccc(Cl)cc1C1NC(=O)NC(C)=C1C(C)=O` (stereo unspecified) reads 30.8% (active).
As for `Cc1cccc(-c2ncc(CN3CCC(CO)(CCCc4ccccc4)CC3)cn2)c1`, the inhibition was 6.88%.
Then `O=C(c1cc(-c2ccco2)nc2ccccc12)N(Cc1nnc(-c2ccc(Cl)cc2)o1)C1CC1`, with -3.48%; and `O=C(CSc1nc2ccccc2c(=O)n1CCCO)NC1CC1`, with -4.48%; and `COc1ccccc1Nc1nnc(SC(C)C(=O)NC2CC2)s1` (stereo unspecified), with -7.77%.
Consider `O=C(c1cccc(C(=O)N2CCN(c3ccc(F)cc3)CC2)c1)N1CCN(c2ccc(F)cc2)CC1`, for which the inhibition is 19.6%.
The result for `CCOC(=O)c1nnn(-c2nonc2OC)c1-c1ccccc1` reads 1.66%.
The result for `COc1ccccc1N1CC(C(=O)NCCN2C(=O)S/C(=C\c3cccnc3)C2=O)CC1=O` (stereo unspecified) reads 4.67%; that for `COc1ccc(C(=O)OCC(=O)NCCCc2ccccc2)cc1OC`, 7.85%.
Then `C/C(=N/Nc1nc(-c2ccccc2)c(CC(=O)O)s1)c1ccccc1`, with -8.33%; and `O=C(CN1CCCSc2ccccc21)N1CCN(S(=O)(=O)c2ccccc2)CC1`, with 3.3%.
Consider `COc1ccc(-c2nc(N)ncc2-c2ccc(Cl)cc2)c(O)c1`, for which the inhibition was -27.1%.
Then `COc1cccc2[nH]c(C(=O)NCCc3ccccc3)cc12`, with -14.1%; and `CCCn1c(N)c(C(=O)CSc2nc3ccccc3c(=O)n2-c2ccc(OC)cc2)c(=O)[nH]c1=O`, with 33.2% (active).
Then `CCn1c(SCC(=O)NNC(=O)c2ccc(OC)cc2)nnc1C(C)C`, with -19.3%; and `O=C(COC(=O)CNC(=O)C1CCCCC1)Nc1cccc(F)c1`, with -2.8%; and `CC1Cc2ccccc2N1C1=CC(=O)CC(C)(C)C1` (stereo unspecified), with 3.51%.
The result for `COc1ccc(-n2c(SCC(=O)NCc3ccco3)nnc2-c2c[nH]c3ccccc23)cc1` reads -8.02%.
Turning to `Fc1ccc(N2CCN(Cc3cnc(Oc4ccc(Br)cc4)s3)CC2)cc1`, the inhibition was 14.3%.
The result for `COc1ccc(Nc2cc(Cl)ccc2C(=O)O)cn1` reads 9.54%.
Then `O=C(CN1C(=O)NC2(CCOc3ccccc32)C1=O)NCc1ccc(F)cc1` (stereo unspecified), with 26.3%; and `COc1ccc(CCC(C)N2CCc3ccccc3C2)cc1` (stereo unspecified), with 55% (active); and `N#Cc1ccc(C(=O)OCC(=O)NC(=O)NC2CCCCC2)cc1`, with -34.5%.
The result for `Cc1cc(C)nc(SCC(=O)N(C)C)n1` reads 7.94%.
As to `Cc1ccc(CN2CCN(Cc3cn(C)nc3-c3ccccc3)CC2CCO)o1` (stereo unspecified), the inhibition was 9.07%.
Then `CCN(CC(=O)Nc1ccc(OC)cc1)C(=O)CSCc1ccc(C)cc1`, with 7.06%.
Then `Cc1ccc(S(=O)(=O)N2CCN(C(=O)CSc3cc(C)ccc3C)CC2)c(C)c1`, with 12.2%; and `O=C(COC(=O)CNC(=O)c1ccco1)Nc1ccc(F)cc1`, with -3.88%.
The result for `Cc1ccc(S(=O)(=O)N(C)CC(=O)OCC(=O)N2CC(=O)Nc3ccccc32)cc1` reads 36.8% (active); that for `O=C(Nc1ccon1)c1cccc(Cl)c1`, 18.9%; that for `CNS(=O)(=O)c1cccc(C(=O)OCCCC(=O)c2ccccc2)c1`, -4.56%.
Take `COCCN(C(=O)CC1CCCCC1)c1c(N)n(CC(C)C)c(=O)[nH]c1=O`: the inhibition was -47.9%.
Then `COc1ccc(CNC(=O)CN2C(=O)NC3(CCCc4sccc43)C2=O)cc1` (stereo unspecified), with 2.45%; and `Cc1ccc2nc(-c3ccncc3)cc(C(=O)Nc3ccncc3)c2c1`, with -15.6%.
The result for `COc1ccc(S(=O)(=O)Nc2cc(C)on2)cc1NC(C)=O` reads 15.7%; that for `CN1CCN(/N=C/c2ccc(-c3ccc([N+](=O)[O-])cc3)o2)CC1`, 11.1%; that for `Cc1ccc(NC(=O)CCCNC(=O)c2ccc(Cl)cc2)cc1S(=O)(=O)N1CCCCC1`, 2.49%.
As for `COc1ccc(OC)c(/C=C/C(=O)c2ccc3c(c2)OCO3)c1`, the inhibition is 6.23%.
Then `COc1ccccc1NC(=O)CN(c1ccccc1OC)S(=O)(=O)c1ccccc1`, with -0.319%; and `O=C(C[n+]1ccc2c(c1)nnn2-c1ccccc1)c1ccc(Cl)cc1`, with 35.8% (active).
`O=C(COC(=O)c1ccccc1SCC(=O)NC1CCCCC1)NC1CCCCC1`: the inhibition is -0.864%.
The result for `CC(C#N)(NC(=O)CN1CCN(S(=O)(=O)c2cc(C(F)(F)F)ccc2Cl)CC1)C1CC1` (stereo unspecified) reads 12.9%.
The result for `CCOC(=O)N1CCC(NC(=O)COc2cc(=O)n(C)c3ccccc23)CC1` reads 7.2%.
The result for `Cc1ccc(S(=O)(=O)N2CCC(C(=O)OCC(=O)N(C)c3ccccc3)CC2)cc1C` reads -7.26%; that for `Cc1ccc(S(=O)(=O)CCC(=O)Nc2nnc(CC(C)C)s2)cc1`, -13.3%.
Turning to `Cc1ccc(S(=O)(=O)N2CCCCC2)cc1NC(=O)[C@@H]1CCCN1C(=O)c1cccs1`, the inhibition is -14.3%.
Then `Cc1ccc(-c2nc(CSCC(=O)NC3CCN(Cc4ccccc4)CC3)c(C)o2)cc1`, with 47.3% (active).
The result for `COC(=O)c1cccc(NC(=O)CN2CCC(NC(=O)c3cc(OC)c(OC)c(OC)c3)CC2)c1` reads -8.24%; that for `CCOC(=O)N1CCN(c2c(NCCN3CCN(c4ccccc4F)CC3)c(=O)c2=O)CC1`, -8.27%; that for `CSCCC(NC(=O)c1ccccc1)C(=O)N1CCN(Cc2ccc(Cl)cc2)CC1` (stereo unspecified), -14.3%.
The result for `CC(Oc1ccccc1)C(=O)Nc1c2c(nn1-c1ccccc1)CS(=O)C2` (stereo unspecified) reads 30.2% (active); that for `CC(C)(C)OC(=O)Nc1ccc([C@@H](NC(=O)OC(C)(C)C)C(=O)OC(C)(C)C)cc1`, 5.44%; that for `O=C(OCC(=O)N1CCCC1)c1ccc(Cl)nc1`, -5.57%.
For the compound `CCCc1ccc(C(=O)COC(=O)CN2C(=O)NC3(CCCCC3C)C2=O)cc1` (stereo unspecified), the inhibition is -19.2%.
For the compound `Cc1cccc(NC(=O)N2CCCCCC2)c1C`, the inhibition is 9.43%.
In the case of `CCOc1ncccc1C(=O)OCC(=O)c1c[nH]c2ccccc12`, the inhibition is 12.3%.
For the compound `Nc1nnc(SCn2nnc3ccccc3c2=O)s1`, the inhibition was -2.28%.
With `CCN(CC)CCNC(=O)c1ccc(NS(=O)(=O)c2ccc3c(c2)OCCO3)cc1`, the inhibition was 1.77%.
For the compound `OCCC#Cc1ccc(CN2CCN(Cc3ccsc3)C(CCO)C2)cc1` (stereo unspecified), the inhibition was 6.27%.
The result for `COc1ccc(CN2CCCC(N3CCc4ccccc4C3)C2)c(O)c1` (stereo unspecified) reads -20%; that for `CN1CCN(CCCCOc2cccc3ccccc23)CC1`, 15.6%.
Then `COC(=O)CNc1nc(Cl)nc(N2CCC(C)CC2)n1`, with 35.9% (active).
Then `O=C(Cc1ccc(F)cc1)N/N=C/c1ccc2c(c1)OCO2`, with -1.11%.
`O=C(NNC(=O)c1cc(-c2ccccc2Cl)nc2ccccc12)c1csc(N2CCOCC2)n1`: the inhibition is 4.74%.
The result for `Cc1c(Cl)cccc1NC(=S)NCc1ccc2c(c1)OCO2` reads -3.97%; that for `COc1cc(C(=O)NC2CCN(Cc3ccccc3)CC2)cc(Cl)c1OC(C)C`, 47.6% (active); that for `CCOc1ccc(Br)cc1S(=O)(=O)N1CCC(C(=O)O)CC1`, 39.3% (active).
Then `CN(CC(=O)NCC(c1ccccc1)N1CCCC1)S(=O)(=O)c1ccc(Cl)cc1` (stereo unspecified), with 11.7%; and `CC(C)c1ccc(/C=C/C(=O)NCCCN2CCOCC2)cc1`, with -4.54%.
Then `O=C(NCCCN1CCOCC1)c1ccc([N+](=O)[O-])cc1[N+](=O)[O-]`, with 48.1% (active).
For the compound `CN(CCC(=O)Nc1cc(S(=O)(=O)N(C)C)ccc1Cl)CC(=O)Nc1ccc(F)cc1`, the inhibition is 50.6% (active).
Then `Cn1nc(C(=O)OCC(=O)N(Cc2ccccc2)C(C)(C)C)c2ccccc2c1=O`, with -16.5%; and `Cc1ccnc(Nc2nc3ccccc3s2)n1`, with 39.5% (active).
On to `Cc1ccc(C)c(N2CCN(C(=O)CCCCn3c(=O)[nH]c4ccccc4c3=O)CC2)c1`, for which the inhibition was -2.01%.
Take `CN1CCN(c2ccc([N+](=O)[O-])c(Sc3nc4ccccc4[nH]3)c2)CC1`: the inhibition is 88.9% (active).
In the case of `CCN(CC)S(=O)(=O)c1cc(C(=O)Nc2cc(S(=O)(=O)N3CCOCC3)ccc2N2CCCC2)ccc1F`, the inhibition is -9.39%.
The result for `Clc1ccc(C[n+]2cc(-c3ccc(Cl)cc3)n3c2CCC3)cc1` reads 44.4% (active); that for `CCCCN(C(=O)CSCC(=O)Nc1ccc(OC)cc1)c1c(N)n(CCC)c(=O)[nH]c1=O`, 9.85%; that for `Cc1cc(Br)ccc1NC(=S)NC1CCCC1`, 9.66%.
